Assay results: PubChem BioAssay (NCATS)
Inconclusive results are not listed. The source made the active and inactive calls. Unless noted, calls come from the whole dose curve; as a rule, active = well fitted curve in the direction sought with a large enough effect; inconclusive = small, poorly fitted or top-dose-only effect, or another doubt; inactive = no such curve, though single readings can be large; an effect the other way counts as inactive or inconclusive.

Legend:
[1] = target: Lysosomal acid glucosylceramidase (Homo sapiens) (UniProt P04062); assay: Glucocerebrosidase-p2 (AID 348; in the data active = potency below about 10 µM; note: potency is the fitted concentration of half-maximal effect); conditions: purified GBA, blue fluorogenic substrate, 40 min
How it was run: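 Compounds titrated from 0.6 nM upwards against 0.2 nM enzyme in pH 5.9 citric acid/KH2PO4, taurocholate, tween-20; blue fluorogenic substrate 80 uM, 40 min room temperature, stopped and read Ex 365/Em 440 for AC50.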

[2] = AP1 Signaling Pathway (AID 357; active = well fitted curve in either direction with a large enough effect, not every such curve was filed as active;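 note: ME-180 reporter cells stimulated with EGF at its EC50 level; % is set by controls: 0 for no effect and ±100 for the full control effect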); conditions: ME-180 AP-1-bla reporter, EGF-induced, beta-lactamase ratio, 5 h; at 7.69 µM (top of the series) unless noted
How it was run: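 A ratiometric CCF4 readout (405 nm excitation; 460 and 530 nm emission) quantified AP-1-driven beta-lactamase in ME-180 cells after 5 h with compound and EC50 EGF; AC50 values were derived for activators and inhibitors.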

[3] = target: Cytochrome P450 1A2 (Homo sapiens) (UniProt P05177); assay: p450-cyp1a2 (AID 410; calls by dose curve; note: potency is the fitted concentration of half-maximal effect;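 for activity change, negative = inhibition: -100% = full effect of reference inhibitor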); conditions: recombinant CYP1A2, luciferin-ME demethylation, luminescence; series mostly up to 57 µM
How it was run: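 Inhibition was calculated relative to 57 uM furafylline (full inhibition). The reaction used human CYP1A2 at 20nM with Luciferin-ME at its Km, 100uM, driven by an NADPH-regenerating system for 60 min at room temperature.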

[4] = NFAT Signaling Pathway (AID 444; active = well fitted curve in either direction with a large enough effect, not every such curve was filed as active;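 note: carbachol stimulus at about its EC50 of 1 µM final; % is set by controls: 0 for no effect and ±100 for the full control effect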); conditions: Jurkat NFAT-bla M1, carbachol, beta-lactamase ratio, 5 h; at 7.69 µM (top of the series) unless noted
How it was run: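 Jurkat cells carrying an NFAT-driven β-lactamase reporter and co-transfected muscarinic M1 receptor were treated with compound plus carbachol (1 uM final, an EC50 level) for 5 h at 37 °C. CCF4 loading followed for 1 h at RT; 460/530 nm ratio gave %activity.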

[5] = Stat Signaling Pathway (AID 446; active = well fitted curve in either direction with a large enough effect, not every such curve was filed as active;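 note: ME-180 cervical cancer cells given 40 pM IL-6 alongside compound; SIE-controlled beta-lactamase reporter measured as 460/530 nm FRET emission ratio; % is set by controls: 0 for no effect and ±100 for the full control effect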); conditions: ME-180 SIE beta-lactamase reporter, IL-6 stimulated, 5 h; at 7.69 µM (top of the series) unless noted
How it was run: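 ME-180 SIE-bla cells; overnight plating; cpd + IL-6 40 pM, 5 h, 37 C; LiveBLAzer 2.5 h RT; 460/530 nm emission ratio. Normalized to 300 pM IL-6 and 125 nM JAK inhibitor controls.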

[6] = target: Glucocorticoid receptor (Homo sapiens) (UniProt P04150); assay: GR-EFC Redistribution (AID 451; calls by dose curve; note: potency is the fitted concentration of half-maximal effect); conditions: CHO-K1 GR-EFC translocation, beta-gal luminescence, 2 h
How it was run: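 CHO-K1 cells stably expressing nuclear-localized β-gal enzyme acceptor and GR fused C-terminally to the enzyme donor fragment; ligand-driven nuclear translocation restores β-gal by complementation. Compounds titrated up to 46 uM final, 2 h at 37 °C; luminescence read.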

[7] = target: 3',5'-cyclic-AMP phosphodiesterase 4B (Homo sapiens) (UniProt Q07343); assay: qHTS Assay for Inhibitors of PDE-IV (AID 607; active = well fitted activation curve with a large enough effect in the main read-out, with a control signal flat, not every such curve was filed as active; note: % of control where 0% means no effect); conditions: HEK293 ACTOne CNG channel cells, membrane potential fluorescence; series mostly up to 22.9 µM
How it was run: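 ACTOne HEK293 cells carry a modified cAMP-gated CNG channel and express endogenous PDE4; plated 1000 cells/well, compounds up to 22.9 uM final. Membrane-potential dye fluorescence (ex 535/em 590) was read; parental cells received 10 uM forskolin + 100 uM RO 20-1724.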

[8] = qHTS Assay for Lipid Storage Modulators (AID 1519; calls by dose curve); conditions: Drosophila S3 cells, BODIPY lipid droplet/cell ratio, laser cytometry, cells loaded with oleic acid; for activity change, negative = inhibition: at 57.5 µM (top of the series)
How it was run: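 Cells seeded at 5,000 per well were treated with compounds over a concentration series and loaded with oleic acid (400 uM, as added). Lipid droplet fluorescence (488 nm excitation, 500-530 nm channel) was read by laser-scanning cytometry and normalized to 20 uM Triacsin C.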

[9] = Primary qHTS for small molecule stabilizers of the endoplasmic reticulum resident proteome: Secreted ER Calcium Modulated Protein (SERCaMP) assay (AID 1508630); conditions: SH-SY5Y GLuc-SERCaMP (Gaussia luciferase released on ER calcium loss) secretion, thapsigargin, luminescence; series mostly up to 38.4 µM; note: % is set by controls: 0 for no effect and ±100 for the full control effect
How it was run: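 GLuc-SERCaMP-expressing SH-SY5Y cells, pretreated 16 h with compound, are challenged with thapsigargin to empty ER calcium stores; after 4 h, coelenterazine is added directly to the medium and luminescence is imaged.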

[10] = target: Rap guanine nucleotide exchange factor 3 (Homo sapiens) (UniProt O95398); assay: Confirmatory qHTS for antagonist of cAMP-regulated guanine nucleotide exchange factor 3 (EPAC1) (AID 1645880); conditions: EPAC1 Rap1B-BODIPY-GDP exchange, fluorescence; series mostly up to 115 µM;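 note: plate controls were DMSO only for no effect and full effect of the ATA control for full effect; nearly all actives have a fitted effect of over 55% in size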
How it was run: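 Nucleotide exchange uses 100 nM EPAC1, 250 nM RAP1B-BODIPY-GDP and 50 uM GDP, with compounds in a concentration-titration series. After 5 min at room temperature, fluorescence (480 nm ex/540 nm em) is read every 5 min for 30 min. Data are normalized to control ATA and DMSO.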

[11] = target: Rap guanine nucleotide exchange factor 3 (Homo sapiens) (UniProt O95398); assay: Confirmatory qHTS for agonist of cAMP-regulated guanine nucleotide exchange factor 3 (EPAC1) (AID 1645881); conditions: EPAC1 Rap1B BODIPY-GDP exchange fluorescence, 100% = cAMP control response; series mostly up to 154 µM;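 note: EPAC1 catalysed release of BODIPY-GDP from Rap1B seen as fluorescence loss; nearly all actives have a fitted effect of over 75% in size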
[12] = target: Rap guanine nucleotide exchange factor 4 (Homo sapiens) (UniProt Q8WZA2); assay: Confirmatory qHTS for agonist of cAMP-regulated guanine nucleotide exchange factor 4 (EPAC2) (AID 1645884); conditions: EPAC2 GEF activity, Rap1B-BODIPY-GDP fluorescence, percent relative to cAMP agonist control; series mostly up to 154 µM;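 note: nucleotide exchange releases bodipy-GDP from Rap1 and this lowers its fluorescence; % is set by controls: 0 for no effect and ±100 for the full control effect; nearly all actives have a fitted effect of over 65% in size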
[13] = target: Rap guanine nucleotide exchange factor 4 (Homo sapiens) (UniProt Q8WZA2); assay: Confirmatory qHTS for antagonist of cAMP-regulated guanine nucleotide exchange factor 4 (EPAC2) (AID 1645885); conditions: EPAC2 Rap1B-BODIPY-GDP exchange fluorescence, biochemical; series mostly up to 114 µM; note: nearly all actives have a fitted effect of over 25% in size; note: potency is the fitted concentration of half-maximal effect
[14] = target: Glucocorticoid receptor (Homo sapiens) (UniProt P04150); assay: GR-GFP Redistribution (AID 450;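 active = compounds whose dose series gives a full or clear partial fitted curve of increased nuclear translocation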; note: potency is the fitted concentration of half-maximal effect); conditions: U2OS GR-GFP nuclear translocation, laser cytometry, 2 h
[15] = target: Mitogen-activated protein kinase 10 (Mus musculus) (UniProt Q61831); assay: JNK3 AlphaScreen Assay (AID 530; active = well fitted curve in either direction with a large enough effect, not every such curve was filed as active); conditions: JNK3 lysate, c-Jun phosphorylation; series mostly up to 57.1 µM
How it was run: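 JNK3 came from HepG2 lysates pre-activated with IL-1beta and TNF-alpha and phosphorylated biotinylated GST-cJun (1-79) at 10 uM ATP, pH 7.6, room temperature. Compounds were titrated. AlphaScreen signal used anti-phospho-cJun (Ser73) antibody.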

[16] = target: Cytochrome P450 3A4 (Homo sapiens) (UniProt P08684); assay: qHTS Assay for Activators of Cytochrome P450 3A4 (AID 885); conditions: recombinant CYP3A4, Luciferin-PPXE luminescence, 60 min; series mostly up to 57.1 µM; note: nearly all actives have a fitted effect of over 65% in size
How it was run: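 20nM CYP3A4 + 25uM Luciferin-PPXE (=KM), 200mM KPO4; cpd 10 min RT; NADPH regen, 60 min RT; stop w/ detection buffer, 20 min; luminescence. Normalized to 57 uM ketoconazole.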

[17] = target: Dual specificity protein kinase CLK4 (Homo sapiens) (UniProt Q9HAZ1); assay: qHTS Assay for Inhibitors of CDC-like Kinase 4 (Kinase-Glo Assay) (AID 1770); conditions: recombinant Clk4, Kinase-Glo ATP depletion luminescence; series mostly up to 66.7 µM; note: % is set by controls: 0 for no effect and ±100 for the full control effect; nearly all actives have a fitted effect of over 65% in size
How it was run: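 Luminescent ATP-depletion read-out (Kinase-Glo) after 4.5 h room-temperature reaction of Clk4 (25 nM final) with RS peptide (100 uM) and ATP (1 uM), pH 7.5 Tris buffer with MgCl2 and DTT.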

[18] = target: Dual specificity protein kinase CLK4 (Homo sapiens) (UniProt Q9HAZ1); assay: qHTS Assay for Inhibitors of CDC-like Kinase 4 (ADP-Glo Assay) (AID 1771); conditions: recombinant CLK4, ADP-Glo luminescence; series mostly up to 80 µM; note: % is set by controls: 0 for no effect and ±100 for the full control effect; nearly all actives have a fitted effect of over 70% in size
How it was run: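 Kinase reaction: Clk4 at 25 nM, RS repeat peptide substrate at 100 uM, ATP at 1 uM, 1 hr, room temperature. Product ADP detected as luciferase signal via ADP-Glo.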

[19] = target: Dual specificity protein kinase CLK4 (Homo sapiens) (UniProt Q9HAZ1); assay: qHTS Assay for Inhibitors of CDC-like Kinase 4 (ADP-FP Assay) (AID 1795); conditions: Transcreener ADP fluorescence polarization; series mostly up to 50 µM;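 note: recombinant human CLK4 phosphorylating RS repeat peptide at 1 µM ATP; % is set by controls: 0 for no effect and ±100 for the full control effect; nearly all actives have a fitted effect of over 60% in size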
How it was run: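 Kinase activity was measured as ADP production using Transcreener orange tracer (4 nM) and ADP antibody (1 ug/mL) fluorescence polarization, with ADP calculated from a calibration curve. The 1 h reaction contained 6.25 nM Clk4, 1 uM ATP and 100 uM RS peptide at pH 7.5 with Mg2+.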

[20] = target: Ubiquitin carboxyl-terminal hydrolase 1 (Homo sapiens) (UniProt O94782); assay: Inhibitors of USP1/UAF1: Pilot qHTS (AID 504865); conditions: purified USP1/UAF1, Ub-rhodamine cleavage fluorescence; series mostly up to 54.9 µM; note: potency is the fitted concentration of half-maximal effect; nearly all actives have a fitted effect of over 35% in size
How it was run: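 Deubiquitinase activity followed as kinetic rhodamine fluorescence release from 150 nM Ub-Rho. 1 nM USP1/UAF1 with compound, after 15 min room-temperature preincubation, in HEPES pH 7.8 buffer containing TCEP, EDTA, BSA and Tween-20.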

[21] = Confirmation and Secondary Assay for Modulators of Hemoglobin Beta Chain Splicing at IVS2 654 locus (AID 910); conditions: HeLa EGFP-654 splicing reporter, GFP fluorescence, 48 h; series mostly up to 38.3 µM;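 note: per-well total GFP intensity by laser scanning cytometry after 2-day treatment; % of control where 0% means no effect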
How it was run: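 HeLa cells stably carrying EGFP interrupted by mutant beta-globin IVS2-654 intron (CMV-driven) were treated with compound for 2 days at 37C; corrected splicing was scored as total peak GFP intensity per well (488 nm excitation, 500-520 nm emission).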

[22] = Confirmation and Secondary Assay for Modulators of Hemoglobin Beta Chain Splicing at IVS2 705 locus (AID 930); conditions: HeLa EGFP-705 splicing reporter, GFP fluorescence, 48 h; series mostly up to 38.3 µM;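 note: HeLa cells stably expressing the EGFP-705 splicing reporter; GFP fluorescence per well restored by corrected splicing of the IVS2-705 intron in EGFP; % of control where 0% means no effect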
How it was run: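 Fluorescence gain (488 nm laser, 500-520 nm PMT) reflects restored correct splicing of a mutant IVS2-705 intron inside EGFP in stably transfected HeLa cells after 2-day compound treatment.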

[23] = NCATS anti-infectives library activity on HEK293 viability as a counter-qHTS vs the C. elegans viability qHTS (AID 1745854); conditions: HEK293 viability counter-screen; series mostly up to 41.8 µM
How it was run: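 Cytotoxicity in human HEK293 cells is measured by ATP-dependent CellTiter-Glo luminescence following a 24 hr incubation with titrated library compounds at 37C. Top final concentration is 41.7 uM.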

[24] = measured here: cell count channel max response
[25] = measured here: lipid channel max response

Chain of Rap guanine nucleotide exchange factor 4 (Homo sapiens) (Q8WZA2 whole entry, looked up): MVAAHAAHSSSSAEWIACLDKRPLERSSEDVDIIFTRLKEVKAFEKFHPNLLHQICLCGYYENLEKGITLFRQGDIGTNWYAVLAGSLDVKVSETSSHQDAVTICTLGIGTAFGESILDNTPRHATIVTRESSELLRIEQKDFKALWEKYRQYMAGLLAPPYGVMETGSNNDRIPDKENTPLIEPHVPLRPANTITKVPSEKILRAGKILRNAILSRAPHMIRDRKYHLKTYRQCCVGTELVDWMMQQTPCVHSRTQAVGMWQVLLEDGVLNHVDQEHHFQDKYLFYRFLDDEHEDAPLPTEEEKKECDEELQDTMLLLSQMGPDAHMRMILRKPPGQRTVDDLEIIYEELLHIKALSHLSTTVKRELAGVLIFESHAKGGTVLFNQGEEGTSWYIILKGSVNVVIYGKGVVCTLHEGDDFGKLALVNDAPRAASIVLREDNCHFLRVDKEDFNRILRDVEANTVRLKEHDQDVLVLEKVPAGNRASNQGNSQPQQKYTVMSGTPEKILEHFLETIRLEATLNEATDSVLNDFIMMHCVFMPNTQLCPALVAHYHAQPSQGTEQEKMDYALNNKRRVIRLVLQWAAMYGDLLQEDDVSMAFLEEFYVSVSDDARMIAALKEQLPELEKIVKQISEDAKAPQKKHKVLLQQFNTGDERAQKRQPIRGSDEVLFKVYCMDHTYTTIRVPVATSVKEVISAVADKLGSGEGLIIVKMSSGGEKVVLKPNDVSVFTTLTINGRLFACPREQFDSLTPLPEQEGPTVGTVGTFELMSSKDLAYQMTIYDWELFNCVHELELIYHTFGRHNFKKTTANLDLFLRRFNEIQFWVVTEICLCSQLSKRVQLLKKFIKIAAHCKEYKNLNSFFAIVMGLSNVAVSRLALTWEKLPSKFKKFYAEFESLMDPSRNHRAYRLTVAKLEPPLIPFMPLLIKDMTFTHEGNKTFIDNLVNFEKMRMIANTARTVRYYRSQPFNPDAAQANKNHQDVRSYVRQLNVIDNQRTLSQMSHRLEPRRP
Chain of Dual specificity protein kinase CLK4 (Homo sapiens) (Q9HAZ1 whole entry, looked up): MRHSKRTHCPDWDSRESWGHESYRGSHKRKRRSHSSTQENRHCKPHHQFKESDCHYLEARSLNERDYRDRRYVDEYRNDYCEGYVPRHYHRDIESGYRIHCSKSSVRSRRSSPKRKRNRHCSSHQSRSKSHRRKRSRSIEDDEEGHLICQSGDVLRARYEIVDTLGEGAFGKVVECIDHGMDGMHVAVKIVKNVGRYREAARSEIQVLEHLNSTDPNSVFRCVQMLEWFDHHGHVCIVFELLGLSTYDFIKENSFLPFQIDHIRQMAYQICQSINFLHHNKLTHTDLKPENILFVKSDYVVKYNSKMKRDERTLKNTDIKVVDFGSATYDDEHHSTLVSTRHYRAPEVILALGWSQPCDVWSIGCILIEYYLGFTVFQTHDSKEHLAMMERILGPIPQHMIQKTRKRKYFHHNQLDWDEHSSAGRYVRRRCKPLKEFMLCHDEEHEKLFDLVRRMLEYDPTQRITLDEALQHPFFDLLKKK
Chain of Rap guanine nucleotide exchange factor 3 (Homo sapiens) (O95398 whole entry, looked up): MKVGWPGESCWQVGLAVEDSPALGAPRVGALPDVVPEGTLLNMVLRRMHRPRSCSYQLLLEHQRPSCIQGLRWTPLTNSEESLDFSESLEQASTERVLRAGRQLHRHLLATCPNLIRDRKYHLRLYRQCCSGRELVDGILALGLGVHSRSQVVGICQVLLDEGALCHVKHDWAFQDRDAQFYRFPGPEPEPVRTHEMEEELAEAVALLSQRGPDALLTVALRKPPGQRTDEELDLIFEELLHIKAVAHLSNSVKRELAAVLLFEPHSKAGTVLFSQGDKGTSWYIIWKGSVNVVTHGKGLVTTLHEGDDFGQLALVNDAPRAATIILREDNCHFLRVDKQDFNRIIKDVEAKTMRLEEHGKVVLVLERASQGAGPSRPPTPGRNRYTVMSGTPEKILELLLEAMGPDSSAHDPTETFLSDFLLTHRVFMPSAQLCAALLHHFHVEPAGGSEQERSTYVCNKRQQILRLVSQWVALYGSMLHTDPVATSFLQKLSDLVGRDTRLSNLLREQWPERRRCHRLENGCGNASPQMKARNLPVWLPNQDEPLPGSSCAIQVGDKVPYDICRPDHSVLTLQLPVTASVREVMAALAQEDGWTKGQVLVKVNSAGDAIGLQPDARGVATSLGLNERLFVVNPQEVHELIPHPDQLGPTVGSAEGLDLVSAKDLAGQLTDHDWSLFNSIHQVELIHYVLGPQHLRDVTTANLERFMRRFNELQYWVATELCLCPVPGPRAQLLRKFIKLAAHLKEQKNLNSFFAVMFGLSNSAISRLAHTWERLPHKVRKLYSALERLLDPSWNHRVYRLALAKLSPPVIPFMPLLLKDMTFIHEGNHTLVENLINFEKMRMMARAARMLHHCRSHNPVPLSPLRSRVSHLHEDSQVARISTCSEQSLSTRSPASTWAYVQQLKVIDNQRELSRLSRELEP
Chain of Glucocorticoid receptor (Homo sapiens) (P04150 whole entry, looked up, the tested form may be a part): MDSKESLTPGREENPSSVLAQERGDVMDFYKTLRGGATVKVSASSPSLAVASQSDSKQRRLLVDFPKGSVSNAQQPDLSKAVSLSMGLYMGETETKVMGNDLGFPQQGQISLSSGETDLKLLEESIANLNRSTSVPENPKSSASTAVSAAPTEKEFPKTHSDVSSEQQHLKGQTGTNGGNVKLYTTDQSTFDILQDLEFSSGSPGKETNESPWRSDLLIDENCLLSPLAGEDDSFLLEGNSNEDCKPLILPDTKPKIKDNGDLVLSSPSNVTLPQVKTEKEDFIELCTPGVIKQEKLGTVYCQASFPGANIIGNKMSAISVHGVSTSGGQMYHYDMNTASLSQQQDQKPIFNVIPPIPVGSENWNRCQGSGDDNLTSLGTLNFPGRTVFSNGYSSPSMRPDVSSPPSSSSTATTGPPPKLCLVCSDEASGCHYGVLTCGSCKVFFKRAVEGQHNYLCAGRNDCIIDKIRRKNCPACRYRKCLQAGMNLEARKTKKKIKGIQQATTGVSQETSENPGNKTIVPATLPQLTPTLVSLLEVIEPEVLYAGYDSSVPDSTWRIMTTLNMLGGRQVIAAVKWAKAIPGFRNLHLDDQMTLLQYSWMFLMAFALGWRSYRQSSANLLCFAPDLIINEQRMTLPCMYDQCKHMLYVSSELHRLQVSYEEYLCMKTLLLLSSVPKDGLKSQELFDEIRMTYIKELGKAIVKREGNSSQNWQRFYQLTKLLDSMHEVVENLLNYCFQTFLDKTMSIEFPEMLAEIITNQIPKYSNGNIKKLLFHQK
Chain of Cytochrome P450 1A2 (Homo sapiens) (P05177 whole entry, looked up): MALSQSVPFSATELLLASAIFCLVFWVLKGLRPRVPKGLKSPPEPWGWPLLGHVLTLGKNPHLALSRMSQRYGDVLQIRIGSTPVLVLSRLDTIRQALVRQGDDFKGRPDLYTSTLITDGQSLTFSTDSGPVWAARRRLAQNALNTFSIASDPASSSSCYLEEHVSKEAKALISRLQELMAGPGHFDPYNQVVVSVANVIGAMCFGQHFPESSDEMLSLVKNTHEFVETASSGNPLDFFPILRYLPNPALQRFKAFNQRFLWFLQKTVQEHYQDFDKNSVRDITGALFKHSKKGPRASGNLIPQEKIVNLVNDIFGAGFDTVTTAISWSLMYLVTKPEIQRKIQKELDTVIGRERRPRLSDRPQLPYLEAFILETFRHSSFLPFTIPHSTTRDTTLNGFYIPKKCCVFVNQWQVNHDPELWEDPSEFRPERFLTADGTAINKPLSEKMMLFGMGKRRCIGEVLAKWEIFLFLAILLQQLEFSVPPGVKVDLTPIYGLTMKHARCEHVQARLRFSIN
Chain of Lysosomal acid glucosylceramidase (Homo sapiens) (P04062 whole entry, looked up): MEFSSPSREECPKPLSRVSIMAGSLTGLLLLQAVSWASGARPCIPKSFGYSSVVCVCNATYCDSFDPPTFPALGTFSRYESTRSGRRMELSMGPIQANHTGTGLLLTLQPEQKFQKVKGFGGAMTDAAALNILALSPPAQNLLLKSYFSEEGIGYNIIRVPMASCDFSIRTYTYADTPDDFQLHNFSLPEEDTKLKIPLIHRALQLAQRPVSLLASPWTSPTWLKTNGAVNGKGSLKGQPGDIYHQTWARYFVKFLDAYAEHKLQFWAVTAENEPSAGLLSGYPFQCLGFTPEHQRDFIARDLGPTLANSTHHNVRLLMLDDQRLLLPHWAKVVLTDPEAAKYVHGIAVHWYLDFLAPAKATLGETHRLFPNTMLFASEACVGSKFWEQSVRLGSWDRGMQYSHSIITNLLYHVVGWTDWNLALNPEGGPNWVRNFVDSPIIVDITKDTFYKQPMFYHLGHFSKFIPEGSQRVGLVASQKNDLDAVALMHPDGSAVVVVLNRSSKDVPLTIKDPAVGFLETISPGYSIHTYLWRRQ
Chain of Ubiquitin carboxyl-terminal hydrolase 1 (Homo sapiens) (O94782 whole entry, looked up): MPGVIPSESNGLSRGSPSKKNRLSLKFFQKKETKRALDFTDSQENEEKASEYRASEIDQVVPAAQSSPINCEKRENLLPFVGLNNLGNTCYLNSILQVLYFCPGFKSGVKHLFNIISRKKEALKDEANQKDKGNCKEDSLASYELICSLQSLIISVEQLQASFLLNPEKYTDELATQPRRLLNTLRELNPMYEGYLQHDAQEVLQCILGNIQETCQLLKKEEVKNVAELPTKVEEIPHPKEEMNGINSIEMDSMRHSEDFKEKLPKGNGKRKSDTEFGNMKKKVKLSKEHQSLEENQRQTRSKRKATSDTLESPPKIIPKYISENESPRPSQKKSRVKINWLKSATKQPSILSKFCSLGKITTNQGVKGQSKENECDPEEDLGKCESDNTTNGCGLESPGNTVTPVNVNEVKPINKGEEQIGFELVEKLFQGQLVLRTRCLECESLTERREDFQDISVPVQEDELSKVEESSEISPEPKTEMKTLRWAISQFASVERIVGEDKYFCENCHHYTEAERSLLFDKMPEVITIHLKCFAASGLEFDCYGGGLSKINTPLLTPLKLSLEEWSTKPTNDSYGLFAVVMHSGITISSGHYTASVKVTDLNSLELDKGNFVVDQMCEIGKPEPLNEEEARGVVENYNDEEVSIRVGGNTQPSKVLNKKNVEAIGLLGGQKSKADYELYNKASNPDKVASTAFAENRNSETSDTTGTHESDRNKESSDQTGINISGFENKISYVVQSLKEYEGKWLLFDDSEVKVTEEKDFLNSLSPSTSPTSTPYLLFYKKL

COCC(=O)N1CCC2(CC1)CN(c1ccccn1)C2
1.59%: max response [8, 24]
inactive: Potency [1] > 11.4 µM | activity change, negative = inhibition [2] -0.233% | Potency [3] | activity change, negative = inhibition [4] 1.7% | activity, negative = inhibition [5] 9.91% | Potency [6] > 46 µM | Potency [7] | activity change, negative = inhibition [8] 1.23% | Potency [9] | Potency [10] | outcome [11] | outcome [12] | Potency [13]
3.63%: max response [8, 25]

COc1ccccc1CNc1nc(-c2c(C)noc2C)nc2ccccc12
inactive: Potency [1] > 11.4 µM | activity change, negative = inhibition [2] 2.62% | activity, negative = inhibition [5] -26.3% | Potency [14] > 46 µM | Potency [6] > 46 µM | outcome [15] | Potency [16] | activity change, negative = inhibition [8] 7.14% | Potency [17] | Potency [18] | Potency [19] | Potency [9] | outcome [11] | outcome [12]
active: Potency [3] 0.631 µM | Potency [20] 28.2 µM | Potency [13] 39.3 µM
14%: max response [8, 24]
19.1%: max response [8, 25]

O=C(Oc1ccccc1)N1CCC2(CCCN(c3ccccc3)C2)CC1
inactive: Potency [1] > 11.4 µM | activity change, negative = inhibition [2] 8.28% | activity, negative = inhibition [5] 8.61% | Potency [6] > 46 µM | outcome [15] | activity change, negative = inhibition [8] -26.4% | Potency [9] | Potency [10] | outcome [11] | outcome [12] | Potency [13]
-12.6%: max response [8, 25]
active: Potency [3] 15.8 µM
17%: max response [8, 24]

Cc1noc(C)c1C(=O)N1CCC2(CCN(Cc3ccc(C#N)cc3)CC2)CC1
inactive: Potency [1] > 11.4 µM | activity change, negative = inhibition [2] 22% | activity, negative = inhibition [5] 2.67% | Potency [6] > 46 µM | Potency [7] | activity change, negative = inhibition [8] -1.31% | Potency [9] | Potency [10] | outcome [11] | outcome [12] | Potency [13]
9.89%: max response [8, 24]
10.9%: max response [8, 25]

CC(C)=CCC1=C(O)c2ccccc2C(=O)C1=O
0.642%: max response [8, 25]
active: Potency [20] 35.5 µM
inactive: outcome [21] | outcome [22] | activity change, negative = inhibition [8] -0.846% | Potency [9] | Potency [23]
-0.752%: max response [8, 24]
